Assay outcomes from PubChem BioAssay.
Hits are enriched below; roughly 2.6% of the tested compounds scored in any of these assays.
p53 reactivator: re-activators of mutant p53; hit rate 0.063% among 320,000; Potency, µM (series often up to 92.2 µM), inactives show at the highest dose activity change, positive = activation, most hits filed as activators; H1299 p53-A138V BP100-luciferase reporter, luminescence, 24 h; AID 504706; active = well fitted activation curve with a large enough effect; inconclusive = small, poorly fitted or top-dose-only effect; inactive = no such curve, though single readings can be large or run the other way; also: potency is read from the fitted curve at half-maximal effect; % of control where 0% means no effect; nearly all actives have a fitted effect of over 45% in size
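p53-null H1299 cells stably carrying temperature-sensitive p53-A138V and a BP100-luciferase reporter were pinned with compounds (4-point, 1:5 series) and held 24 hrs at 37 deg C. Luminescence was read 10 min after detection reagent.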
KCNH2 3.1 block: inhibitors of human KCNH2 3.1 potassium channel isoform; hit rate 0.95% among 340,000; U2OS KCNH2 3.1, thallium flux FluxOr; stronger effect = lower value; activity change, % (tested at about 1.8 µM);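 active = maximum activity change below -70%; inconclusive = maximum activity change from -70% to -50%; inactive = maximum activity change above -50%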;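 also: thallium influx rate constant from kinetic fluorescence after stimulation buffer; % is scaled to controls: 0 for no effect and ±100 for the full control effect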
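Thallium flux via FluxOr fluorescence (Red40 quencher, 45 min loading) in U2OS cells virally expressing the KCNH2 3.1 isoform (1.77 x 10^8 /mL virus, overnight at 37 C). Rate constants from 2-min kinetic reads post-stimulation, normalised to positive and negative controls.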
ClpP mod: qHTS Assay for Activators of ClpP | AID 651965, 2013 | ATP-dependent Clp protease proteolytic subunit (Bacillus subtilis (strain 168)), P80244 | Potency, µM (titrated, usually from 57.5 µM), inactives show at the top dose activity change, negative = active | purified B. subtilis ClpP, FRET peptide cleavage, 20 min | hit rate 1.9% among 340,000; active = well fitted falling curve with a large enough effect; inconclusive = small, poorly fitted or top-dose-only effect; inactive = no such curve, though single readings can be large or run the other way; also: potency is read from the fitted curve at half-maximal effect; the source files actives as falling curves though it sought activators and does not explain the sign; nearly all actives have a fitted effect of over 65% in size
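Purified B. subtilis ClpP, 10 microg/mL final in Tris/HCl pH8 with KCl, BSA, glycerol and Tween-20, cleaved an Abz/nitrotyrosine-quenched decapeptide. Fluorescence (ex 320, em 430) was read at 0 and 20 min at room temperature. Delta was normalized to 5.8 microM ADEP and DMSO/no-enzyme controls.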
TRPV1 ag: agonists of human vanilloid receptor 1 (TRPV1) | hit rate 0.19% among 320,000 | AID 540275 | Q8NER1 | activation, % at 8.33 µM | TRPV1-expressing cells, Fluo-8 calcium influx, agonist mode; in the data active = activation above about 80%; inconclusive = between about 30% and that limit; also: 0% is about no effect
Target sequence (Q8NER1 whole entry, looked up): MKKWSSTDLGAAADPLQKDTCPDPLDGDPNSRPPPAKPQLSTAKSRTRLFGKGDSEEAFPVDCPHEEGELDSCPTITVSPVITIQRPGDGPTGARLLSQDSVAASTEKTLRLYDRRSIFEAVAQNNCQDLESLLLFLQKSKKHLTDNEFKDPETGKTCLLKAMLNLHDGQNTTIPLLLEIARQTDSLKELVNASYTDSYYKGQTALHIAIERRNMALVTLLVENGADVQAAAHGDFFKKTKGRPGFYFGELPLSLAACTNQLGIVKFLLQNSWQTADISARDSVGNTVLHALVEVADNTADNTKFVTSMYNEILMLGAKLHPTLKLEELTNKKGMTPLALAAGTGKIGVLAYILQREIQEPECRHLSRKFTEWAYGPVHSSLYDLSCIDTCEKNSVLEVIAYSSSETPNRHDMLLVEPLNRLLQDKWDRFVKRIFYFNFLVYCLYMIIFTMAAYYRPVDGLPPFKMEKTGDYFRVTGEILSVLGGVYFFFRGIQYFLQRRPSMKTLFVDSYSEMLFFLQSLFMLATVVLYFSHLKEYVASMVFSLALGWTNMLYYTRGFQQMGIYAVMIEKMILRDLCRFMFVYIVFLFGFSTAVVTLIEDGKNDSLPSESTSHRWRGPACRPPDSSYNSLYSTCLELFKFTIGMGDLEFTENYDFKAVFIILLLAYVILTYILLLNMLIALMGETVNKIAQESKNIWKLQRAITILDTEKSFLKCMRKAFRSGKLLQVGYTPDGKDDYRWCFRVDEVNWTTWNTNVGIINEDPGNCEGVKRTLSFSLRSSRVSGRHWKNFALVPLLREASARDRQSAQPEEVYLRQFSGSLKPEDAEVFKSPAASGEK
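Fluo-8 calcium influx in TRPV1-expressing cells, kinetic read (ex 480/em 520 nm). Compound added and read 3 min for agonist activity, followed by capsaicin at EC20 final and 2 min further read for enhancement.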
KCNH2 WT inh: inhibitors of human wildtype KCNH2 potassium channel; Q12809; U2OS, BacMam KCNH2, thallium flux FluxOr; stronger effect = lower value; activity change, % at 1.84 µM; hit rate 0.37% among 340,000; AID 720551;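 active = maximum activity change below -70%; inconclusive = maximum activity change between -70% and -50%; inactive = maximum activity change above -50%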; also: % is scaled to controls: 0 for no effect and ±100 for the full control effect
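U2OS cells were transduced with wild-type KCNH2 virus (2.03 x 10^8 / mL) for 4 h at room temperature, then cultured overnight at 37 C. Thallium flux was read with FluxOr dye. Rate constants were normalized to DMSO controls.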
TRPV1 PAM: human TRPV1 potentiation | hit rate 0.02% among 320,000 | potentiation, % at 8.33 µM | Q8NER1 | TRPV1-expressing cells, Fluo-8 calcium influx, capsaicin EC20 potentiation | AID 540277; in the data active = potentiation above about 80%; inconclusive = between about 30% and that limit; also: 0% is about no effect
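Fluo-8 calcium influx in TRPV1-expressing cells, kinetic read (ex 480/em 520 nm). Compound added and read 3 min for agonist activity, followed by capsaicin at EC20 final and 2 min further read for enhancement.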
* = called active by the depositor; ? = inconclusive; / = not tested or not shown.

SMILES | p53 reactivator | KCNH2 3.1 block | ClpP mod | TRPV1 ag | KCNH2 WT inh | TRPV1 PAM
COc1ccc(S(=O)(=O)N(C)C[C@@H]2OCc3cnnn3CCCC(=O)N([C@@H](C)CO)C[C@@H]2C)cc1 | / | 10.9 | 0.1% | / | -24.6 | /
Cc1ccc(C(=O)N2CCN(c3ccc(NC(=O)COc4ccccc4C)cc3)CC2)cc1 | 8.4% | -95.1* | 22.1% | -5.4 | -133.6* | 4.4
Cc1ccc(CNC(=O)c2ccccc2N)cc1 | 2.7% | -2.6 | 28.2µM* | 17.9 | 4.7 | -15.2
CN(C)c1ccc(/C=C2\C=Cc3ccccc32)cc1F | / | / | 0.6% | / | / | /
c1ccc(-c2cnn3c(-c4ccccc4)c(-c4ccccc4)nc3n2)cc1 | -2.9% | -89.0* | -0.4% | ? | -135.1* | -3.4
CCOc1ccccc1-c1nn2c(Cc3ccccc3)nnc2s1 | -8.6% | 2.4 | 25.1µM* | 14.0 | -17.6 | -6.5
O=C1CC(C(=O)Nc2ccc(O)c(C(=O)O)c2)C(c2ccccc2)O1 (configuration not stated) | 0.5% | 13.0 | 25.1µM* | -3.0 | -12.7 | -0.1
COc1cc2c(cc1OC)C1=NC(=O)CN1C(SCc1ccccc1)=N2 | -13.8% | -4.2 | 22.4µM* | 2.0 | -13.5 | 0.0
O=C(CSc1cccc[n+]1[O-])Nc1c(Br)cc([N+](=O)[O-])cc1Br | 2.7% | -132.9* | -0.4% | -0.5 | -2.0 | -1.0
CN(C(=O)COC(=O)c1cncc(Br)c1)C1CCS(=O)(=O)C1 (configuration not stated) | 5.5% | -0.3 | / | 1.7 | -2.6 | 14.2
COc1ccc(N2CCN(CC(O)COC(c3ccccc3)c3ccccc3)CC2)cc1 (configuration not stated) | 25.9% | -104.9* | / | 1.3 | ? | 0.8
COCCn1ccc2c(OCC(=O)NCc3ccc(C)cc3)cccc2c1=O | -1.7% | -7.2 | 28.2µM* | -1.0 | 6.0 | 8.4
CCCCCc1c(O)c2ccccc2[nH]c1=O | -0.8% | 7.8 | 25.1µM* | -0.7 | -3.9 | 20.6
COc1ccc2c(c1OC)CN(C)CCc1cc3c(cc1C(=O)C2)OCO3 | -2.7% | -83.5* | / | -1.8 | -47.5 | -4.2
N#Cc1cc(N)ccc1Sc1ccccc1 | -0.1% | -2.8 | ? | -0.5 | -4.7 | 12.3
c1coc(-c2nc3ccccn3c2Nc2ccc3c(c2)OCCO3)c1 | / | / | 4.4% | / | / | /
CN(C)c1ccc(/C=C2/CCc3ccccc32)cc1 | / | / | 0.2% | / | / | /
O=C(Nc1cccn(Cc2ccc(F)cc2)c1=O)NC1CCCCC1 | 0.3% | -5.8 | 17.8µM* | ? | 0.9 | -3.7
CC(=O)Nc1cc2nn(-c3ccccc3)nc2cc1Cl | ? | 0.5 | 20µM* | 3.2 | -7.4 | 4.3
O=C(N/N=C/c1ccccn1)c1ccc(NC(=O)c2cccc([N+](=O)[O-])c2)cc1 | 5.2% | -70.6* | / | 28.4 | -6.4 | -5.6
COc1ccc(OC)c(NC(=O)CSc2ncc3c(n2)-c2ccccc2N(C)S3(=O)=O)c1 | / | / | -5.7% | / | / | /
CC[C@]12C(=O)N(C)C[C@H]([C@@H]3C(=O)N(Cc4ccccc4)C(=O)[C@@H]31)N2C(=O)c1ccc(Br)cc1 | / | -4.0 | 0.2% | / | 0.5 | /
Cc1ccc2nc(NC(=O)c3cc(-c4ccco4)nc4ccccc34)sc2c1 | ? | -19.7 | 17.8µM* | -0.4 | -4.5 | -7.2
CC(C)N(C(=O)Cn1c(SCC(=O)NCc2ccc3c(c2)OCO3)nc2ccccc21)C(C)C | -6.8% | 1.5 | 0.9% | 4.8 | -121.6* | 5.5
COc1cccc(NC(=O)Cn2c(=O)n(Cc3ccco3)c(=O)c3cc(OC)c(OC)cc32)c1 | / | / | 28.2µM* | / | / | /
COc1ccc2c(c1)CC(C(=O)NCCN1CCN(c3cccc(Cl)c3)CC1)CO2 (configuration not stated) | / | / | -1.3% | / | / | /
Cc1cc(=O)oc2cc(OCC(=O)OCC(=O)Nc3ccccc3F)ccc12 | -0.5% | 3.3 | / | 0.3 | -0.9 | 2.4
